According to PubChem BioAssay AID1117319 (Southern Research Institute, 2015):
Where “and” joins values, the source holds several entries; their conditions need not be identical. Equal entries are not always repeated. The campaign covered roughly 260,000 compounds. About 1,500 (0.58%) were called active. Another 5% or so got no clear call; they are omitted.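 The calls were made as follows: active = inhibition above a set limit at one or more doses, reproduced on every date tested; inconclusive = results disagree between test dates, or hit never tested in dose response; inactive = the rest.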 Only a sample is shown. Results with a measured potency or affinity are listed apart.

Each molecule was assayed against Virion infectivity factor (Human immunodeficiency virus type 1 group M subtype B (isolate BH10)) + Virion infectivity factor (Human immunodeficiency virus type 1 group M subtype B (isolate BRU/LAI)) + Virion infectivity factor (Human immunodeficiency virus type 1 group M subtype B (isolate PCV12)) + Virion infectivity factor (Human immunodeficiency virus type 1 group M subtype B (isolate HXB2)) + DNA dC->dU-editing enzyme APOBEC-3G (Homo sapiens) (UniProt P69720+P69721+P69722+P69723+Q9HC16) (assay: inhibitors of Vif binding to APOBEC3G peptide, primary screen, biochemical, TR-FRET, GST-Vif 1-94, biotin-A3G peptide, dose response retest (AID 1117319;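 also: Vif residues 1-94 fused to GST binding biotinylated APOBEC3G peptide 110-148; 0% = full assay without inhibitor and 100% = GST in place of GST-Vif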)). Conditions: stronger effect = higher value.

inhibition, inactive:
CCN(CC)S(=O)(=O)c1ccc(N2CC(C(=O)NCCC3=CCCCC3)CC2=O)cc1 (stereo unspecified) -3.38%
Cc1ccc(S(=O)(=O)N2CCN(Cc3ccccn3)CC2)cc1 0.21%
CC(=O)Nc1ccc(S(=O)(=O)N2CCN(c3ccccn3)CC2)cc1 25%
O=C(O)/C(=C\c1cn(-c2ccccc2)nc1-c1cccnc1)NC(=O)c1ccccc1 -1.44%
Cc1ccc(OCc2n[nH]c(=S)n2-c2ccccc2)cc1C -3.72%
Cc1cccc(OCc2n[nH]c(=S)n2-c2ccccc2)c1 1.89%
O=C(CN1CCN(C(=O)c2ccccc2)CC1)Nc1cc(S(=O)(=O)N2CCCC2)ccc1Cl -24.1%
COC(=O)C1=C(C)NC(C)=C(C(=O)OC)C1C(=O)OCc1nc2cc(C(=O)OC)ccc2c(=O)[nH]1 -5.82%
Cc1ccc(-c2nc(N)n(S(=O)(=O)c3ccc(C)cc3)n2)cc1 0.67%
O=C(C1CC=CCC1)N1CCN(S(=O)(=O)c2ccc(F)cc2)CC1 (stereo unspecified) -4.47%
CC(C)C1Nc2ccc(S(N)(=O)=O)cc2C2C=CCC21 (stereo unspecified) 30.5%
CC(OC(=O)c1n[nH]c2ccccc12)C(=O)NC1CCCCC1C (stereo unspecified) 1.37%
CCOC(=O)N1CCN(c2ccc(Cl)cc2)CC1 -2.77%
CCOC(=O)N1CCN(c2ccc([N+](=O)[O-])cc2)CC1 0.75%
CCc1ccccc1NC(=S)N(CCCN(C)C)Cc1cc2cc3c(cc2[nH]c1=O)OCO3 -0.74%
Clc1ccc(Oc2nc(N3CCOCC3)nc(N3CCOCC3)n2)c(C2CCCCC2)c1 -3.78%
O=C(O)c1ccc(N2C(=O)CSC2c2cccc([N+](=O)[O-])c2)cc1 (stereo unspecified) -1.67%
O=C(O)c1cccc2c1-c1c(cccc1[N+](=O)[O-])C2 -2.94%
O=C(NC1CC1)c1ccc2c(c1)C1C3CCC(C3)C1C(c1ccccc1)N2 (stereo unspecified) 3.47%
CCN(CC(=O)Nc1ccc(NC(C)=O)cc1)C(=O)c1ccc(N2CCC(C)CC2)c([N+](=O)[O-])c1 3.59%
CCN(C(=O)c1ccc(Cl)c([N+](=O)[O-])c1)c1ccccc1 3.48%
O=C(O)C1CCC(NSc2ccccc2[N+](=O)[O-])CC1 (stereo unspecified) -7.35%
CC(C)Cc1cc(C(=O)Nc2cc(C(F)(F)F)ccc2Cl)no1 14.1%
C=Cc1ccc(CSc2cc(C)nc3nc(C)nn23)cc1 -4.49%
Cc1ccc(CNc2ccc3c(c2)ncn3C(C)C)cc1 15.2%
CC(C)(C)c1ccc(C(=O)C2CCCN(C(=O)CN3CCCC3=O)C2)cc1 (stereo unspecified) -3.41%
Cc1ccc(NC(=O)CCCN2C(=O)C(c3ccccc3)Oc3cccnc32)c(C)c1 (stereo unspecified) -3%
CCCCOc1ccc(C(=O)N/C(=C\c2ccc(OC)cc2)C(=O)OCc2ccco2)cc1 -1.87%
COc1ccc(C(=O)N/C(=C\c2ccco2)C(=O)OCc2ccco2)cc1 19.9%
COc1ccc2c(c1)NC(C)(C)C=C2C 32.2%
COc1cc(NC(C)CCCNC(C)C)c2ncccc2c1OC (stereo unspecified) 3.4%
COc1cc(NCCCCCCCN)c2ncccc2c1 3.69%
COC(=O)c1cc(NC(=O)COC(=O)CCc2c[nH]c3ccccc23)cc(C(=O)OC)c1 2.64%
O=C1N=C(N2CCOCC2)S/C1=C/c1ccc(-c2ccccc2Cl)o1 7.88%
CC(=O)N1CC(=O)N(Cc2ccccc2)/C(=C/c2ccccc2)C1=O 7.17%
O=C1CC(/C=C/c2ccccc2)=Nc2ccccc2N1 4.19%
O=C1CC(/C=C/c2ccncc2)=Nc2ccccc2N1 3.89%
CC1=C([N+](=O)[O-])C(c2ccc(Cl)cc2)NC(=O)N1C (stereo unspecified) 6.98%
FC(F)(F)c1ccc(N2CCN(Cc3ccc4c(c3)OCO4)CC2)nc1 -10.1%
CCOC(=O)C1=C(N)OC2=C(C(=O)CC(C)(C)C2)C1c1ccoc1 (stereo unspecified) -2.95%
CC(C)NC(=O)COc1ccc(Cl)cc1Cl -3.29%
Cc1ccc(C(=O)/C=C/Nc2cccc(O)c2)cc1 1.59%
C/C(=C\C(=O)c1ccc(Br)cc1)Nc1cccc(Cl)c1 -2.57%
O=C(Cc1ccccc1)NNC1CC(=O)N(c2ccc(Cl)cc2)C1=O (stereo unspecified) 8.41%
Cc1ccnc(SCc2cc(=O)c(OC(=O)c3ccccc3)co2)n1 6.36%
CCN(CC)c1ccc(NC(=O)Nc2ccccc2)cc1 5.11%
CCN(CC)c1ccc(C(=S)NCc2ccccc2)cc1 7.25%
COc1ccccc1NC(=O)C(C)N1C(=O)C2CCCCC2C1=O (stereo unspecified) 9.66%
COc1ccc(CCNC(=S)Nc2cc(C)ccc2C)cc1 2.7%
COc1ccc(N=C2NC(=O)/C(=C/C=C/c3ccccc3)S2)cc1 -3.43%
Cn1cccc1/C=C1\SC(=Nc2ccc(O)cc2)NC1=O -0.29%
COC(=O)/C=C1\SC(=Nc2ccc(OC)cc2)NC1=O -0.91%
O=C1NC(=Nc2ccc3ccccc3c2)S/C1=C/c1ccco1 -0.8%
COc1ccc2c(c1OC)C(=O)OC2CC(=O)c1ccc2c(c1)OCO2 (stereo unspecified) -2.78%
CCOC(=O)CSc1ccc2nnc(-c3ccncc3)n2n1 3.55%
Cc1ccc(NC(=O)C2CCC2)cc1S(=O)(=O)N1CCCCCC1 0.74%
O=S(=O)(NCC(c1cccnc1)N1CCOCC1)c1ccc(Cl)cc1 (stereo unspecified) 1.91%
CC(C)c1ccccc1NC(=O)Cn1c(/C=C/c2ccccc2)nc2ccccc21 2.28%
Cc1cc(N/N=C/c2ccc(N(C)C)cc2)nc(NCc2ccccc2)n1 7.69%
CC(=O)c1ccc(S(=O)(=O)NCc2cccnc2)cc1 0.59%
COc1cc(C(C)=O)ccc1OCC(=O)N1CCCC1c1ccc2c(c1)OCCCO2 (stereo unspecified) -2.26%
CCCCn1c(SCC(=O)NCCOC)nc2ccc(N3CCOCC3)cc2c1=O 32.1% and 5.24%
CCCCn1c(SCC(=O)NCc2ccccc2)nc2ccc(N3CCOCC3)cc2c1=O 18.7%
CCCC(=O)Nc1cc(C)c(NC(=O)Cc2ccccc2)cn1 -1.31%
CCN(CC)c1cc(Cl)c2nonc2c1N 0.28%
Nc1c(N2CCCC2)cc(Cl)c2nonc12 22.8%
CCOC(=O)N1CCN(C(=O)c2c(-c3ccccc3)noc2C)CC1 -4.55%
O=C(NCc1ccco1)c1cc(-c2ccccc2)on1 -2.43%
COc1cccc(-c2cc(C(=O)NCc3ccco3)no2)c1 2.27%
Cc1onc(-c2c(F)cccc2Cl)c1C(=O)NCc1ccco1 0.03%
Cc1onc(-c2c(Cl)cccc2Cl)c1C(=O)NCc1ccco1 2.61%
O=C(NCCCn1ccnc1)C(=O)NCC1OCCN1S(=O)(=O)c1ccccc1 (stereo unspecified) 20.3%
Cc1ccc(S(=O)(=O)N2CCCc3ccccc32)cc1 3.67%
Cc1ccc(-c2sc(C(=O)NN)c(C)c2C#N)cc1 -0.1%
CCc1noc(C)c1C(=O)NC1CCCc2c1cnn2-c1cc(C)cc(C)c1 (stereo unspecified) -1.36%
O=C1N[C@@H](c2ccccc2)COC(=O)[C@H](Cc2ccc(F)cc2)CC/C=C/C[C@H]1CC(=O)N(CCO)Cc1ccccc1 3.93%
COc1cccc(-c2cccc(NC(=O)C3CCN(CCCn4cccn4)CC3)c2)c1 6%
CCn1nc(C(=O)Nc2cc(Cl)ccc2-n2cncn2)c2ccccc2c1=O -6.28%
C=CCn1c(O)c(C(CC)=NCc2cccnc2)c(=O)[nH]c1=O 7.28%
C=CCn1c(O)c(C(CC)=Nc2ccccc2NC(=O)CC)c(=O)[nH]c1=O 30.8%
Cc1ccc(OCc2n[nH]c(=S)n2Cc2ccccc2)cc1 24.6%
O=C(Cc1ccccc1)Nc1ccc(N2CCN(Cc3ccccc3F)CC2)cc1 6.73%
COC(=O)C1CCN(C(=O)CCCOc2ccccc2)CC1 8.9%
CC(=O)Nc1ccc(SCC(=O)Nc2ccccc2N2CCOCC2)cc1 -9.09%
COC(=O)c1cc(C(=O)OC)cc(S(=O)(=O)Nc2ccc(Cl)c(N)c2)c1 -4.45%
Oc1ccc(/C=N/n2c(-c3ccco3)csc2=Nc2cccnc2)c(O)c1 21%
CN=c1scc(C)n1/N=C/c1ccc2c(c1)OCO2 13.4%
COc1ccc(O)c(/C=N/n2c(-c3ccco3)csc2=Nc2cccnc2)c1 6.77%
C=CCN=c1scc(-c2ccccc2)n1/N=C/c1ccccn1 11.2%
CN1CCN(CC(O)COc2ccccc2)CC1 (stereo unspecified) -7.2%
CCCCNc1oc(-c2cccs2)nc1S(=O)(=O)c1ccccc1 -0.64%
CC(C)(CNC(=O)c1cccs1)CNC(=O)c1cccs1 0.17%
O=C(CSc1nccc(=O)[nH]1)NCc1ccc2c(c1)OCO2 3.96%
CCOC(=O)N1CCN(CC(O)COCCC23CC4CC(CC(C4)C2)C3)CC1 (stereo unspecified) 13.8%
O=C1CCCc2c1sc1nc3n(c(=O)c21)CCCCC3 2.33%
O=c1c2c3c(sc2nc2n1CCCCC2)CCCCC3 0.94%
